# In the library only some 3.1% were active in any assay of this set; here they are far more common.
# PI4K2A block – qHTS for small molecular inhibitors of PI4K2A | AID 1346378, 2018 | 420,000 tested, 0.13% active | Phosphatidylinositol 4-kinase type 2-alpha (Homo sapiens), Q9BTU6 | activity change, negative = inhibition, % at 76.9 µM | purified PI4K2A, ADP-Glo luminescence, 1 h; stronger effect = lower value; in the data active = activity change below about -50%; inconclusive = mostly about -30% to -49%;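 also: -100% = wells without enzyme as full effect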
#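 Compounds are screened against recombinant PI4K2A using PI as substrate and ATP, the latter dispensed at 300 microM. Reactions run one hour at ambient temperature before ADP-Glo detection; full inhibition defined by wells lacking enzyme.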
# VDR inh – Inhibitors of the vitamin D receptor (VDR): qHTS. Potency, µM, without a hit: max response, negative = inhibition, hits mostly inhibitors. VDR-SRC2-3 peptide fluorescence polarization, 2 h. AID 504847, 2011. 400,000 tested, 0.93% active. Vitamin D3 receptor (Homo sapiens), P11473; also: potency is read from the fitted curve at half-maximal effect
# Target sequence (P11473 whole entry, looked up): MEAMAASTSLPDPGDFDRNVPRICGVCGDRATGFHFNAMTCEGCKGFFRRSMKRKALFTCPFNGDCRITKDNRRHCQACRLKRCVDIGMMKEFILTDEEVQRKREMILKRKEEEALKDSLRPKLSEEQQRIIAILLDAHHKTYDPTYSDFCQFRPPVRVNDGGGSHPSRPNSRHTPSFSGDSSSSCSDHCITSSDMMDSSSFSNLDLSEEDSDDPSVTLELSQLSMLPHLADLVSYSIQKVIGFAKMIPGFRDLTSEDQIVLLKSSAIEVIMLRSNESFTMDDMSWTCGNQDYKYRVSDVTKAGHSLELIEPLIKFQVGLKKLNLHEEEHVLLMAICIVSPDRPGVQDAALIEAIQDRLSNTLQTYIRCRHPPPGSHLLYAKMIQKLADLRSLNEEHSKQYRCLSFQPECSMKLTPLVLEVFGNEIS
#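 FP read-out; VDR + SRC2-3 coactivator peptide; 23 nl compound by pintool; 2 h RT incubation; reagents held at 4 deg C, protected from light.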
# KAT2A inh – qHTS Assay for Inhibitors of GCN5L2 | 390,000 tested, 0.21% active | Potency, µM (highest dose often 58.9 µM), for inactives: at the top dose activity change, negative = inhibition, usual class: inhibitors | AID 504327, 2011 | GCN5L2 HAT assay, ThioGlo1 CoA-SH fluorescence | Histone acetyltransferase KAT2A (Homo sapiens), Q92830; also: potency is read from the fitted curve at half-maximal effect
#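 Titration-based screen in which CoA formation is detected via maleimide probe ThioGlo1 (50uM) turning fluorescent on thiol reaction; substrates H3(1-25) 75uM and acetyl-CoA 70uM, GCN5L2 20nM, 20 min incubation at room temperature.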
# GLS inhibitor – qHTS for Inhibitors of Glutaminase (GLS); GLS enzymatic activity, qHTS titration; Potency, µM (top dose mostly 45.5 µM), for the others: top-dose activity change, negative = inhibition, most hits filed as inhibitors; 410,000 tested, 0.21% active; also: potency is read from the fitted curve at half-maximal effect
#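 hKGA in 45 mM KH2PO4 pH 8.2, 0.02% Tween-20 with pin-transferred compounds; 1 mM L-glutamine (stock) plus glutamate oxidase/HRP/Amplex Red coupling added. Fluorescence read initially and after 30 min at RT.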
# PLK1 PBD block – qHTS for Inhibitors of PLK1-PDB (polo-like kinase 1 - polo-box domain): Primary Screen | Plk1 PBD binding of FITC phosphopeptide, fluorescence polarization | Potency, µM, for inactives: max response, negative = inhibition, actives largely listed as inhibitors | 360,000 tested, 2.8% active | AID 720504, 2013; also: potency is read from the fitted curve at half-maximal effect; series mostly up to about 57 µM; nearly all actives have a fitted effect of over 65% in size
# An asterisk follows results filed as active; ? = inconclusive; nt = not tested or not shown; ! = not active in a repeat; [ ] = remark or other dose. Unless noted, calls follow the shape of the dose curve; as a rule, active = well fitted curve in the direction sought with a large enough effect; inconclusive = small, poorly fitted or top-dose-only effect, or another doubt; inactive = no such curve, though single readings can be large; an effect the other way counts as inactive or inconclusive. Unless noted, % is scaled to controls: 0 for no effect and ±100 for the full control effect.
SMILES,PI4K2A block,VDR inh,KAT2A inh,GLS inhibitor,PLK1 PBD block
C=CCNc1nc(-c2ccccc2)c(C(=O)OCC)cc1C#N,1.8,-11.8%,0.0%,-13.5%,23.8µM*
Cc1nc2c(C#N)c[nH]n2c(=O)c1CCO,-0.3,28.2µM*,-20.9%,-12.0%,9.47µM*
O=C(O)c1cnc(-c2ccccc2)nc1Sc1cccc(Cl)c1,3.0,-3.8%,-0.1%,0.0%,29.9µM*
O=C(c1cc(Cl)ccc1Cl)N1CCc2ccccc21,9.0,?,-14.4%,-9.4%,26.7µM*
CSc1ccc(CCNS(=O)(=O)c2c(C)[nH]c(C)c2C(=O)N2CCCCC2)cc1,-7.7,11.8%,-5.4%,-1.1%,-5.0%
CCC(=O)OCCNc1cc(Sc2nc3ccccc3[nH]2)c2nonc2c1[N+](=O)[O-],-9.5,?,25.1%,?,1.19µM*
CCCCn1c(-c2ccc(OC)cc2)nc2c(=O)n(C)c(=O)[nH]c21,2.5,50.1µM*,-1.0%,-23.6%,?
CSc1nc(SCCO)c2sc3nc(-c4ccco4)c4c(c3c2n1)CC(C)(C)OC4,-17.3,-13.1%,12.6µM*,?,-19.6%
CC(NC(CCc1ccccc1)C(=O)O)C(=O)N1C(=O)N(C)CC1C(=O)O (centres undefined),-7.7,nt,nt,nt,nt
C#CC(=O)CC1(CN(Cc2ccccc2)C(=O)OC(C)(C)C)CCCCC1,15.7,?,nt,0.2%,11.9µM*
CCN(CC)S(=O)(=O)c1cccc(C(=O)NC(C(=O)Nc2nnc(C3CC3)s2)C(C)C)c1 (centres undefined),-2.5,11.9%,-1.5%,3.7%,26.7µM*
O=C(CCSCc1ccccc1Cl)NCc1ccco1,0.5,-16.2%,-7.9%,2.2%,-7.7%
CC(C)C[C@H]1COc2cccc(N3CCCC3)c2S(=O)(=O)N1C,1.4,nt,nt,nt,nt
CCOC(=O)c1c2c(c(=S)n(-c3ccccc3)c1N)CCC2,-2.9,-3.8%,-10.7%,0.7%,-7.7%
Cc1ccc([C@H](C)NC(=O)C2=C(N)N(S(=O)(=O)c3ccc(C)cc3)C(C(=O)c3ccccc3)C2c2ccccc2Cl)cc1 (some centres undefined),-3.1,nt,nt,nt,nt
CCOC(=O)CSC1=C(C#N)C(=O)NC(c2ccc(OC)c(OC)c2)S1 (centres undefined),-24.0,?,?,12.8%,11.9µM*
CC(C)(C)N(Cc1ccccc1)C(=O)COC(=O)CSc1ccc([N+](=O)[O-])cc1,-2.3,-29.7%,-8.9%,4.4%,11.9µM*
O=[N+]([O-])c1cccc(C2=Nn3c(nnc3-c3ccccc3)SC2)c1,2.6,nt,nt,nt,nt
CCOC(=O)/C(=C\c1ccc(C)cc1)NC(=O)c1ccccc1,-2.9,1.4%,6.9%,-1.3%,-0.9%
Clc1ccc([C@H]2OC[C@@]3(CNCCc4c[nH]c5ccccc45)CS[C@H](c4ccc(Cl)cc4)N23)cc1,-2.7,nt,nt,nt,nt
CC(C)(C)OC(=O)NCCCC[C@H](NC(=O)c1[nH]cnc1C(=O)Nc1ccc(CNC(=O)OC(C)(C)C)cc1)C(=O)OC(C)(C)C,-2.1,-6.5%,-5.1%,-10.2%,-2.2%
Cc1nn(-c2ccccc2)c(Cl)c1/C=C1\SC(=S)NC1=O,-2.3,-20.6%,-6.9%,20.9%,?
NC(=O)c1cc(S(=O)(=O)NCCCc2ccccc2)cs1,1.4,-22.9%,5.2%,5.4%,26.7µM*
CCN(CC)C(=O)N1c2ccccc2C=Cc2ccccc21,12.4,11.3%,0.0%,6.8%,-4.4%
COc1ccc(CN2C(=O)NC3(CCCCCC3)C2=O)cc1F,1.6,-12.0%,-3.3%,-20.6%,3.36µM*
SMILES,PI4K2A block,VDR inh,KAT2A inh,GLS inhibitor,PLK1 PBD block
Cc1ccc(Cl)cc1N1CCN(C(=O)c2cc(S(=O)(=O)N3CCCC3)cn2C)CC1,3.6,6.2%,-6.5%,5.1%,nt
Cc1nc2c(C(=O)NCCC(C)C)c[nH]n2c(=O)c1Cc1ccccc1F,2.0,-5.9%,-8.7%,2.8%,21.2µM*
Cc1ccc2c(C(=O)CN3CCSCC3)c(C)[nH]c2c1,3.2,-22.2%,4.3%,28.6%,18.9µM*
C=CCC(C)(NCc1ccccc1)c1ccc(C)cc1 (centres undefined),2.9,7.1%,-2.4%,-1.9%,8.3%
Cc1ccccc1NC(=O)Cn1nnc(C(=O)NCc2ccco2)c1N,-2.2,-25.2%,-2.6%,16.7%,26.7µM*
CNc1ccccc1/C(O)=C(\C#N)C(=O)NCc1cccc2ccccc12,-2.0,nt,nt,nt,nt
CC(C)[C@H](NC(=O)[C@@H](Cc1c[nH]c2ccccc12)NC(=O)[C@H](Cc1ccc(O)cc1)NC(=O)[C@@H](N)CC(=O)O)C(=O)N[C@H](Cc1c[nH]c2ccccc12)C(=O)N[C@H](Cc1c[nH]c2ccccc12)C(=O)N[C@@H](CCCCN)C(N)=O,nt,-1.3%,-2.1%,nt,nt
COc1cccc(NC(=O)CSc2ncc(S(=O)(=O)c3ccccc3)c(=O)[nH]2)c1,-10.8,-29.1%,0.4%,59.5%,26.7µM*
Cc1nn(C(C)C(=O)NCc2cccc(F)c2)c(=O)c2c1sc1ccccc12 (centres undefined),-0.1,-3.8%,-11.7%,0.2%,nt
CCN(CC)S(=O)(=O)c1cccc(C(=O)NCC2CCCCC2)c1,3.2,?,-2.3%,?,23.8µM*
O=C(O)CN(CC(=O)O)c1ccccc1OCCOc1ccccc1N(CC(=O)O)CC(=O)O,nt,14.3%,-4.7%,nt,nt
O=C(O)CCCCN1C(=O)/C(=C\c2ccc(OCc3ccccc3)c(OCc3ccccc3)c2)SC1=S,-6.9,7.8%,?,10.1%,?
CN(C)S(=O)(=O)c1cccc(COc2cccnc2[N+](=O)[O-])c1,0.9,?,-2.6%,-2.7%,29.9µM*
O=C1c2ccccc2C(=O)N1CCSc1ccccc1,-3.0,-2.2%,-10.3%,-5.9%,26.7µM*
O=S1(=O)C=CCN1Cc1cn(Cc2ccccc2)nn1,1.9,nt,nt,nt,nt
COc1ccc(-c2cc(C(=O)NN=C/C(C)=C/c3ccccc3)[nH]n2)cc1,-1.6,nt,nt,nt,nt
COc1nc(C)ccc1-c1noc(-c2ccccn2)n1,-6.8,-3.3%,-2.6%,-5.2%,-6.7%
S=C(Nc1ccc(Br)cc1Cl)Nn1cnnc1,-7.5,?,2.7%,5.4%,9.47µM*
COc1ccc(C2C3=C(CC(C)(C)CC3=O)Nc3c2c(=O)n(C)c(=O)n3C)cc1OC (centres undefined),3.6,?,-10.8%,12.6µM*,11.9µM*
Cc1ccccc1Oc1nc2c(C)cccn2c(=O)c1/C=C(\C#N)C(=O)Nc1c(C)n(C)n(-c2ccccc2)c1=O,-16.5,50.1µM*,-8.9%,14.0%,-28.6%
c1ccc2c(c1)Nc1cc3ccccc3cc1S2,3.9,5.8%,1.1%,-4.0%,-14.6%
O=S1(=O)N=C(Nc2nncs2)c2ccccc21,0.4,-24.0%,-8.8%,0.6%,23.8µM*
CCc1nnc(NS(=O)(=O)c2ccc(NC(=S)NC(=O)/C=C/c3ccc(OC)cc3)cc2)s1,3.6,1.3%,0.7%,23.9%,26.7µM*
O=C(C=Cc1ccccc1Cl)c1ccccc1,10.6,35.5µM*,nt,-1.0%,-16.2%

# Screening results: PubChem, National Center for Advancing Translational Sciences (NCATS)
